{
  "source": "PubChem BioAssay (EPA / NIEHS)",
  "note": "Results filed as inconclusive are left out. Activity calls are given as the source filed them. Rule for the calls: active = hit-call score of the fitted dose curve at least 0.9, where 1 is the maximum; inconclusive = response in the unintended direction; inactive = score below 0.9.",
  "data": [
    {"tested_on": "NCBI gene 100848466", "test": "NVS_NR_bPR: NovaScreen (NVS) Nuclear Receptor Binding Assay for bovine Progextron Receptor (PR) (AID 2283343);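 for AC50: actives lower bound radioligand signal below DMSO meaning displacement of the label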", "description": "NVS_NR_bPR is a biochemical, single-readout assay that uses extracted gene-proteins from Bovine uterine membranes in a tissue-based cell-free assay. Measurements were taken 18 hours after chemical dosing in a 96-well plate.NVS_NR_bPR is one of one assay component(s) measured or calculated from the NVS_NR_bPR assay. It is designed to make measurements of radioligand binding, a form of binding reporter, as detected with scintillation counting signals by Lysate-based radiodetection technology.Data from the assay component NVS_NR_bPR was analyzed into 1 assay endpoint. This assay endpoint, NVS_NR_bPR, was analyzed in the positive analysis fitting direction relative to DMSO as the negative control and baseline of activity. Using a type of binding reporter, loss-of-signal activity can be used to understand changes in the binding as they relate to the gene PGR. Furthermore, this assay endpoint can be referred to as a primary readout, because the performed assay has only produced 1 assay endpoint. To generalize the intended target to other relatable targets, this assay endpoint is annotated to the nuclear receptor intended target family, where the subfamily is steroidal.\nBinding assays used specific radioligands (tritiated, iodinated) with non-radioactive competitive displacement ligands in agonist or antagonist protocols (as indicated) and various reference compounds and inhibitors to titrate specific binding to receptors and transporters. Most enzyme assays (CYPs, kinases, phosphatases, proteases, HDACs) used recombinant protein and specific substrates (fluorescence mostly, some colorimetric and radioactive) and inhibitors, followed by a biochemical separation of substrate and product. All assays for the biochemical HTS were initially run in duplicate at a single concentration (10 uM for CYP450 assays and 25 uM for all others). […] Each assay was run with positive and negative controls, and concurrent controls on every plate. The follow-up (secondary) screen tested active chemical-pairs in concentration series, as well as a few additional assays not tested in the primary screen, some selected negative inactives, and several cases re-run in the concentration series for confirmatory purposes.", "values": [
      {"compound": "CCCCC(O)(Cn1cncn1)c1ccc(Cl)cc1Cl", "note": "(configuration not stated)", "AC50": "7.24 µM (active)"},
      {"compound": "CC1(C)C(C=C(Cl)Cl)C1C(=O)OC(C#N)c1cccc(Oc2ccccc2)c1", "note": "(configuration not stated)", "outcome": "inactive"},
      {"compound": "N#Cc1c[nH]cc1-c1cccc2c1OC(F)(F)O2", "outcome": "inactive"},
      {"compound": "CC(C)=CC1C(C(=O)OCc2coc(Cc3ccccc3)c2)C1(C)C", "note": "(configuration not stated)", "AC50": "25 µM (active)"},
      {"compound": "CCN(CC)c1nc(C)cc(OP(=S)(OC)OC)n1", "AC50": "18.5 µM (active)"},
      {"compound": "CCCCC(C#N)(Cn1cncn1)c1ccc(Cl)cc1", "note": "(configuration not stated)", "outcome": "inactive"},
      {"compound": "COCC(=O)N(c1c(C)cccc1C)C(C)C(=O)OC", "note": "(configuration not stated)", "outcome": "inactive"},
      {"compound": "O=C1C2CC=CCC2C(=O)N1SC(Cl)(Cl)Cl", "note": "(configuration not stated)", "outcome": "inactive"},
      {"compound": "N#Cc1c(Cl)cccc1Cl", "outcome": "inactive"},
      {"compound": "COP(=S)(OC)Oc1ccc([N+](=O)[O-])c(C)c1", "AC50": "14.8 µM (active)"},
      {"compound": "COC(=O)c1c(C(F)F)nc(C(F)(F)F)c(C2=NCCS2)c1CC(C)C", "outcome": "inactive"},
      {"compound": "CC(C)(C)C(=O)C(Oc1ccc(Cl)cc1)n1cncn1", "note": "(configuration not stated)", "outcome": "inactive"}
    ]}
  ]
}
